Screening results (PubChem)
HCMV inh: inhibitors of human cytomegalovirus | HFF cells, HCMV-luciferase reporter, 72 h; active compounds read low | AID 1259415 | activity change, negative = inhibition, % at 57.5 µM | 410,000 compounds, 4.5% hits; in the data active = activity change below about -60%; inconclusive = no clear call, values can overlap the other calls; inactive = above about -39%; note: % is set by controls: 0 for no effect and ±100 for the full control effect
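Steps: HFFs plated, 16 h 37C; compounds added; HCMV-luciferase added to MOI 1 PFU/cell; 72 h 37C; OneGlo reagent, 5 min room temperature; luminescence read, normalized to controls.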
CHX counter: counter-screen for Shiga toxin inhibitors: cycloheximide protein synthesis inhibition. cell reporter, cycloheximide protein synthesis inhibition counterscreen. max response, %. 300,000 compounds, 12% hits. AID 2314; in the data active = max response mostly above about 13%, no sharp cut-off; inactive = mostly below about 14%; note: read at 38.3 µM for the half of the compounds with a filed dose; 0% is about no effect
Shiga inhibitor: blocks Shiga toxin action in Vero cells | Vero cells, Shiga toxin protein synthesis inhibition reporter | inhibition, % at 38.7 µM | 290,000 compounds, 9.2% hits; in the data active = inhibition mostly above about 28%, no sharp cut-off; inactive = mostly below about 43%; note: 0% is about no effect
Pf growth 96h: P. falciparum growth inhibition at 96 hours; P. falciparum luciferase reporter growth, 96 h; Potency, µM (top dose mostly 28.7 µM), inactives show at the highest dose activity change, negative = inhibition, hits mostly inhibitors; 320,000 compounds, 6.9% hits; note: potency is the fitted concentration of half-maximal effect; % is set by controls: 0 for no effect and ±100 for the full control effect
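Erythrocytes infected with luciferase-expressing P. falciparum were dispensed at 2% hematocrit and 0.05% parasitemia (final), then incubated with compounds 96 hours at 37 C in 5% CO2. Luminescence after detection reagent addition reported growth.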
Pf growth 48h: P. falciparum growth inhibition at 48 hours (one generation). P. falciparum luciferase growth in erythrocytes, 48 h. Potency, µM (series often up to 28.7 µM), inactives show at the highest dose activity change, negative = inhibition, most hits filed as inhibitors. 310,000 compounds, 5.9% hits; note: potency is the fitted concentration of half-maximal effect; % is set by controls: 0 for no effect and ±100 for the full control effect
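Luciferase-expressing parasites in RBCs, 2% Hct / 0.1% parasitemia final; RPMI 1640 + 0.5% Albumax; 37 C, 5% CO2, one generation; luminescence read-out, lower signal = inhibition.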
An asterisk follows results filed as active; ? = inconclusive; nt = not tested or not shown; [ ] = another dose, or the depositor's remark. An excerpt weighted towards active compounds, which were near 20% of everything screened. Unless noted, calls come from the whole dose curve; as a rule, active = well fitted inhibition curve with a large enough effect; inconclusive = small, poorly fitted or top-dose-only effect, or another doubt; inactive = no such curve, though single readings can be large or run the other way.

SMILES | HCMV inh | CHX counter | Shiga inhibitor | Pf growth 96h | Pf growth 48h
Cc1cccc(NC(=O)NCc2ccc3c(c2)cc(C)n3C)c1 | ? | 12 | 18 | 10µM* | ?
O=C(COc1ccccc1[N+](=O)[O-])N(Cc1ccco1)c1ccccn1 | 49 | nt | nt | nt | nt
CCOc1ccc(OCCSc2nc(C)cc(=O)[nH]2)cc1 | 60 | 30* | 124* | ? | 28%
COc1ccc(CCNC(=O)CSc2n[nH]c(-c3ccccc3Cl)n2)cc1OC | 4 | nt | nt | nt | nt
COC1CC2CCC(C)[C@](O)(O2)C(=O)C(=O)N2CCCCC2C(=O)OC(C(C)CC2CCC(O)C(OC)C2)CC(=O)C(C)/C=C(/C)C(O)C(OC)C(=O)C(C)CC(C)C=CC=C/C=C\1C (some centres not stated) | nt | nt | nt | 1.9µM* | 3.8µM*
CC1CCN(S(=O)(=O)c2ccc3c(c2)c(=O)c(C(=O)NCc2ccc(Cl)cc2)cn3C)CC1 | 11 | nt | nt | nt | nt
COc1ccc(NC(=O)CCNC(=O)c2ccc([N+](=O)[O-])cc2)cc1S(=O)(=O)N1CCCCC1 | -26 | nt | nt | -22% | ?
COc1ccc(/C=C/c2nc(C#N)c(N3CCC(C)CC3)o2)cc1OC | -14 | nt | nt | nt | nt
O=C(COc1ccccc1[N+](=O)[O-])Nc1ccc2c(c1)CCC2 | 9 | nt | nt | 192% | 86%
O=[N+]([O-])c1ccc(/C=N/N2CCCCC2)cc1 | 7 | 34* | 128* | 169% | 148%
[O-][n+]1c2ccccc2cc2ccccc21 | 4 | nt | nt | 7.4µM* | 2.6µM*
CCN(CC)Cc1ccccc1CNC(=O)c1cccc(S(=O)(=O)Nc2ccc3c(c2)OCO3)c1 | -33 | nt | nt | ? | 9.3µM*
Cc1ccc(-n2nc3c(=O)n(CCCC(=O)NCc4ccc(C)o4)nc(C)c3c2C)cc1 | ? | 12 | -4 | ? | 10µM*
O=C(NCC1CCS(=O)(=O)C1)Oc1ccccc1 (configuration not stated) | -95* | -6 | -9 | -27% | 10%
CC(C)NC(=O)N(C)C[C@@H]1Oc2cc(Br)ccc2S(=O)(=O)N([C@@H](C)CO)C[C@H]1C | 14 | nt | nt | nt | nt
CCOC(=O)C(=O)NCC(c1cccs1)S(=O)(=O)c1ccc(C)cc1 (configuration not stated) | -2 | nt | nt | ? | -1%
O=C1C(=O)N(CCCc2ccccc2)c2ccccc21 | nt | 7 | 3 | 10µM* | ?
COc1cccc(NC(=O)C2C3C=CC(O3)C2C(=O)NCc2cccnc2)c1 (configuration not stated) | 34 | 4 | -10 | 3% | -7%
COc1cccc(OCC(Cn2cnc3ccccc32)OC(C)=O)c1 (configuration not stated) | ? | 7 | 3 | 24% | -29%
N#CC1=C2SCN(Cc3ccco3)CN2C(=O)CC1c1cccc2ccccc12 (configuration not stated) | -6 | -1 | 13 | -6% | 12µM*
O=C(O)c1cnn(-c2nc(-c3cccc(F)c3)cs2)c1C(F)(F)F | ? | 10 | 25 | 37%[1.15 µM] | ?
CC(=O)CCS(=O)(=O)c1ccc(Oc2ccc(S(=O)(=O)CCC(C)=O)cc2)cc1 | -13 | 17* | 23* | ? | -24%
Cc1ccc(NC(=O)CSCc2ccc(F)cc2)cc1 | -18 | 51* | 76* | 82% | 56%
FC(F)(F)c1ccccc1-c1nc(-c2ccncc2)no1 | 5 | 40* | 47* | 4% | ?
O=C(COc1ccc(-c2ccccc2)cc1)N/N=C/c1cc(O)ccc1Br | -61* | 3 | 19 | 8.3µM* | -8%
SMILES | HCMV inh | CHX counter | Shiga inhibitor | Pf growth 96h | Pf growth 48h
CCCOc1ccc(C(=O)NC(=S)NCc2cccnc2)cc1 | -65* | -1 | 14 | -19% | 7%
CCn1cc(S(=O)(=O)c2cccc(C)c2)c(=O)c2cc(F)c(N3CCCC(C)C3)cc21 (configuration not stated) | 49 | nt | nt | nt | nt
CSCCC(=O)N1CCC(n2nccc2NC(=O)c2ccc3c(c2)OCO3)CC1 | 97 | 54* | 65* | 40% | 25%
Cc1ccc(NC(=O)c2cccc3ccccc23)cc1 | 69 | 33* | 173* | 122% | 40%
COC(=O)[C@@]1(Cc2ccc(F)cc2)[C@H]2c3cc(C(=O)N(C)C)n(Cc4cc(C)n(C)n4)c3C[C@H]2CN1C(=O)c1ccccc1 | -8 | nt | nt | nt | nt
Cc1ccc(C(=O)Nc2cccnc2)cc1S(=O)(=O)N1CCCCCC1 | -9 | 26* | 30 | ? | ?
COC(=O)C1=CN(c2ccc(F)cc2)C(N)=C(C#N)C1c1cccc(OC)c1OC (configuration not stated) | 24 | nt | nt | nt | nt
N#Cc1cc2c(nc1SCc1nc3ccccc3[nH]1)CCC2 | nt | 44* | 22 | -1% | -16%
CC(=O)c1cccc(NC(=O)C(C)n2c(=O)cc(-c3ccccc3)c3c(C)nn(C)c32)c1 (configuration not stated) | 2 | nt | nt | nt | nt
CCc1ccc(S(=O)(=O)c2nnn3c2nc(N2CCN(c4ccccc4)CC2)c2cc(Cl)ccc23)cc1 | 12 | nt | nt | nt | nt
CN(C)CCN(C(=O)c1ccc2ccccc2c1)c1nc2cc3c(cc2s1)OCO3 | -2 | nt | nt | nt | nt
O=C(CCN1C(=O)c2ccccc2C1=O)N1CCOCC1 | 37 | -3 | -5 | 5% | -6%
O=C(CN1C(=O)COc2ccc(S(=O)(=O)N3CCCCCC3)cc21)N1CCN(c2cccc(Cl)c2)CC1 | -20 | nt | nt | nt | nt
OC1(c2cccc(C(F)(F)F)c2)CCN(Cc2nnnn2Cc2ccccc2)CC1 | -20 | -4 | -10 | 87% | -24%
CSc1cc(-c2ccc(Cl)cc2)c(C(=O)NC(C)C)s1 | -5 | -3 | -4 | -4% | -4%
COc1cc(OC)c(OC)cc1CNC(=O)c1ccc(S(=O)(=O)N2CCCCC2)cc1 | ? | nt | nt | 5.2µM* | 9.3µM*
COc1ccc(CN(CC(=O)NCc2ccc(F)cc2)C(=O)CCC(=O)Nc2nccs2)cc1 | 6 | -7 | -9 | 4.7µM* | 11%
Cc1ccc(NC(=O)CCC(=O)N/N=C/c2ccc([N+](=O)[O-])o2)cc1C | ? | -2 | -5 | 1.9µM* | 7.4µM*
CCOC(=O)Cn1cc(C#N)c2cccc(CC)c21 | -35 | -4 | -8 | 0.74µM* | ?
O=C(CCCc1ccccc1)c1ccc2c(c1)OCCO2 | -91* | -9 | -17 | 12% | -6%
CCN(CCCCCN(C)C)Cc1cc2ccccc2o1 | -23 | 3 | 8 | 5.2µM* | 10µM*
CCOc1ccc(C2CC(=O)NC(NC(=O)c3ccc(C)cc3)=N2)cc1 (configuration not stated) | 32 | nt | nt | nt | nt
Cc1ccc2[nH]c(=O)c3cc(C(=O)N4CCN(c5ccccc5F)CC4)sc3c2c1 | 12 | nt | nt | nt | nt
O=C(O)COc1ccccc1/C=N/NC(=O)Cc1ccccc1 | 6 | 8 | nt | 10µM* | -10%
Cc1cc(NC(=O)c2ccc(Cl)c(S(=O)(=O)N3CCOCC3)c2)no1 | -26 | 4 | -2 | -1% | ?
